# Measurements from PubChem BioAssay (Tox21).
# “And” between values parts separate entries of the source, which are not always exact repeats. Equal values may be shown once. Records with an inconclusive call do not appear. Where a call stands in place of a potency, no number is given. Some structures have more than one record in an assay (separate samples or runs), and their calls can disagree. The source made the active and inactive calls. Calls come from the whole dose curve.
# Molecular target: Acetylcholinesterase (Homo sapiens) (UniProt P22303)
# Sequence (P22303 whole entry, looked up): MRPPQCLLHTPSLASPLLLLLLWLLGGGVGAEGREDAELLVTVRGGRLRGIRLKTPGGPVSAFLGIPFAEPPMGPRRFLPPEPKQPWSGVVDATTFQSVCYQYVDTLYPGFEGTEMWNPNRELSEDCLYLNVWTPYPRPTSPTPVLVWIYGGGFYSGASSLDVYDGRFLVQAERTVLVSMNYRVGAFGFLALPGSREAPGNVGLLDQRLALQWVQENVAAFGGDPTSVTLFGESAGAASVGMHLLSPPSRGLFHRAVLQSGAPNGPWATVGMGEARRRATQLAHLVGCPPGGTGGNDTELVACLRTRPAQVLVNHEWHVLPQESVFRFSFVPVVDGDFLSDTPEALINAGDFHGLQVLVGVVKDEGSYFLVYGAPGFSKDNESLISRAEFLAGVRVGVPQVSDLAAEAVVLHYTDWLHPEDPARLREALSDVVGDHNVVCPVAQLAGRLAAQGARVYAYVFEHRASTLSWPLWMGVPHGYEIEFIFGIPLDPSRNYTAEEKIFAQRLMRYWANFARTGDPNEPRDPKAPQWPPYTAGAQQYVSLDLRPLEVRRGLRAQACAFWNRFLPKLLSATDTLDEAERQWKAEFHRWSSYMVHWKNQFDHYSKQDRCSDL
# Experiment: Acetylcholinesterase (AChE) small molecule antagonists: fluorescence cell-based qHTS assay (AID 1347398); note: nearly all actives have a fitted effect of over 50% in size
# Details: SH-SY5Y cells; Potency: AChE activity; series mostly up to 115 µM
# Text: National Center for Advancing Translational Sciences [NCATS]
# Division of Preclinical Innovation [DPI]
# U.S. Environmental Protection Agency [EPA]
# National Institutes of Environmental Health Sciences [NIEHS]
# National Toxicology Program [NTP]
# U.S. Food and Drug Administration [FDA]
# Acetylcholinesterase (AChE) is the primary cholinesterase in the body that hydrolyzes a key neurotransmitter, acetylcholine. Inhibition of AChE activity can lead to neurotoxicity. Known inhibitors of AChE include organophosphorous pesticides (OP), chemical warfare agents, drugs, and various phytochemicals.
# A homogenous cell-based assay using Amplitetrade mark Fluorimetric Acetylcholinesterase Assay Kit *Green Fluorescence* (AAT Bioquest, Sunnyvale, CA) was used to evaluate the chemicals in the Tox21 10K library that inhibit AChE activity. The assay uses Thiolite Green to quantify the thiocholine produced from the hydrolysis of acetylthiocholine by AChE from the SH-SY5Y cells. AChE can hydrolyze acetylthiocholine to create thiocholine. Thiolite Green is fluorescent when reacting with thiocholine. It has spectral properties similar to those of fluorescein. The fluorescence intensity of Thiolite Green is used to measure AChE activity. Its signal can be easily read by a fluorescence microplate reader at Ex/Em = 490/520 nm.
# Tox21 Assay Protocol Summary:
# For cell-based AChE assay, 2,000 SH-SY5Y cells in 4 uL/well were dispensed into black, clear-bottom 1536-well plates using a Multidrop Combi (Thermo Scientific) dispenser. The assay plates were incubated overnight at 37 C to allow cells to attach to the wells, followed by the transfer of 23 nL compound or DMSO (vehicle control) by a Pintool station (Wako Automation, CA). The plates were incubated for 30 min at 37 C and 5% CO2, followed by the addition of 4 uL of detection cocktail solution (ThioliteGreen, acetylthiocholine) into each well using Flying Reagent Dispenser (Beckman Coulter, CA) and then following 40 min incubation at room temperature. Fluorescent intensity (Ex/Em = 490/520 nm) was measured using an Envision plate reader (PerkinElmer, MA).
# Potency is the fitted concentration of half-maximal effect.
row,SMILES,Potency
1,CCC(=O)C(CC(C)N(C)C)(c1ccccc1)c1ccccc1 (stereo not drawn),inactive
2,O=c1nc(O)n(Cl)c(=O)n1Cl,inactive
3,C[C@]12CCC(=O)C=C1CC[C@@H]1[C@@H]2CC[C@]2(C)C(=O)CC[C@@H]12,inactive
4,Cc1cc(Cl)ccc1OCC(=O)O,inactive
5,CC(=O)[O][Hg][c]1ccccc1,62.7 µM (active) and 56.4 µM (active)
6,Oc1ccccc1-c1ccccc1,inactive
7,CCC[N+]1(C)CCCCC1,inactive
8,O=C(O)c1nc(Cl)ccc1Cl,inactive
9,Nc1ccc(-c2ccc(N)c(Cl)c2)cc1Cl,inactive
10,O=P1(N(CCCl)CCCl)NCCCO1 (stereo not drawn),inactive
11,O=c1[nH]c(=O)n(Cl)c(=O)n1Cl,inactive
12,CC(Cl)(Cl)C(=O)O,inactive
13,CNC,inactive
14,C1CCC(NC2CCCCC2)CC1,inactive
15,Nc1ccc(-c2ccc(N)cc2)cc1,inactive
16,CCCCCCCCCCCCCC[P+](CCCCCC)(CCCCCC)CCCCCC,35.7 µM (active) and 71.6 µM (active) and inactive
17,C=CCOC(Cn1ccnc1)c1ccc(Cl)cc1Cl (stereo not drawn),inactive
18,O=C(O)C(Cl)Cl,inactive
19,O=C(O)C(Cl)(Cl)Cl,inactive

row,SMILES,Potency
1,O=[N+]([O-])c1ccccc1O,inactive
2,CCCn1cc[n+](C)c1,inactive
3,O=C(O)CCl,inactive
4,COCC(=O)N(c1c(C)cccc1C)C(C)C(=O)OC (stereo not drawn),inactive
5,CCCCCCCCCCn1cc[n+](C)c1,35.7 µM (active) [middle of 6 runs]
6,CCCCCCCCCCCC(=O)O,inactive
7,Nc1ccc(Cl)cc1,inactive
8,Cc1cc(-c2ccc(N)c(C)c2)ccc1N,inactive
9,COP(=O)(OC)OC=C(Cl)Cl,inactive
10,CC[N+]1(C)CCCC1,inactive
11,OCCOc1ccccc1,inactive
12,C[N+](C)(C)Cc1ccccc1,inactive
13,O=C(O)COc1ccc(Cl)cc1Cl,inactive
14,CCNc1nc(Cl)nc(NCC)n1,inactive
15,CC[n+]1ccccc1,inactive
16,CCOP(=S)(OCC)Oc1ccc2c(C)c(Cl)c(=O)oc2c1,12.8 µM (active) and 25.2 µM (active) and inactive
17,CCCCCCCCCCCCOS(=O)(=O)O,inactive
18,CCCC[N+]1(C)CCCCC1,inactive
19,CCn1cc[n+](C)c1C,inactive
